Columns and labels:
[1] = tested on: P. falciparum NF54-pfs16-GFP early (I-III) stage gametocytes; assay: relative % inhibition of viable gametocyte number; higher = more gametocytocidal; conditions: stage: early (I-III) gametocyte, incubation 72 h
Outline: (§1)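 In 384-well poly-D-lysine imaging plates, NF54 pfs16-GFP gametocytes (magnet-isolated, early I/IIa on day 2 or late on day 8; 10% parasitaemia, 0.1% haematocrit) received compound in duplicate at 5 or 0.5 µM. Plates stood 72 h at 37°C in 5% CO2 and 5% O2, then overnight with MitoTracker Red before confocal imaging, where elongated GFP objects with MitoTracker signal above cut-off counted as viable. Relative inhibition was calculated against vehicle and positive-control wells on the same plate.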

[2] = tested on: P. falciparum NF54-pfs16-GFP late (IV-V) stage gametocytes; assay: as above; conditions: stage: late (IV-V) gametocyte, incubation 72 h
Outline: as §1

SMILES	relative % inhibition ([1]; 0.5 µM)	relative % inhibition ([1]; 5 µM)	relative % inhibition ([2]; 0.5 µM)	relative % inhibition ([2]; 5 µM)
CCOc1cc(CNC(C)C(O)c2ccccc2)cc(Cl)c1OCC (stereo not drawn)	-15.8%	-1.9%	32.7%	74.4%
Oc1ccc(C(=C(Cl)Cl)c2ccc(O)cc2)cc1	-6.22%	29.1%	-1.73%	-7.57%
C=CC12CCN(CC1)C(C(O)c1ccnc3ccc(OC)cc13)C2 (stereo not drawn)	91.6%	75.8%	37.9%	36.1%
CCCc1cc(O)c2c3c(c(=O)oc2c1)CN(C)CC3	38.5%	91.6%	38.3%	49.1%
CCCCCCc1cc(O)c2c3c(c(=O)oc2c1)CCC(C)C3 (stereo not drawn)	-14.4%	86.1%	69.5%	98.9%
O=C(CCc1ccco1)NC1CCN(CC2(c3ccc(Cl)cc3)CCC2)CC1	-4.87%	91.7%	21.7%	82.2%
COc1ccc(CN2CCN(Cc3ccccc3)CC2)c(O)c1	-13.8%	-3.4%	12.2%	7.95%
Oc1ccc(Br)cc1CN1CCN(Cc2ccc(Cl)cc2)CC1	12.1%	88.4%	26.8%	31%
CN(N=O)C1=C(NC2CCCCC2)C(=O)c2ccccc2C1=O	34.8%	10.4%	20.6%	38.1%
Oc1ccc(Br)cc1CN1CCN(Cc2cccc(F)c2)CC1	-1.27%	63.9%	50.4%	95.9%
CCOc1c(Cl)cc(CNC(C)C(O)c2ccccc2)cc1OC (stereo not drawn)	-16.9%	71.9%	-0.71%	31.3%
COc1cc(CNCCc2ccc(Cl)cc2)cc(OC)c1O	9.61%	87.4%	-10.8%	3.51%

— the supplement of paper PMC3842684
